Screening results as filed in PubChem BioAssay.
In the library only some 18% were active in any assay of this set; here they are far more common.
TDP1 block – blocks human tyrosyl-DNA phosphodiesterase 1; Q9NUW8; recombinant TDP1, AlphaScreen DNA substrate cleavage; hit rate 0.28% among 350,000; AID 485290; Potency, µM (titrated, usually from 130 µM), for inactives: at the top dose activity change, negative = inhibition, usual class: inhibitors; also: potency is read from the fitted curve at half-maximal effect; % is scaled to controls: 0 for no effect and ±100 for the full control effect; nearly all actives have a fitted effect of over 40% in size
Target sequence (Q9NUW8 whole entry, looked up): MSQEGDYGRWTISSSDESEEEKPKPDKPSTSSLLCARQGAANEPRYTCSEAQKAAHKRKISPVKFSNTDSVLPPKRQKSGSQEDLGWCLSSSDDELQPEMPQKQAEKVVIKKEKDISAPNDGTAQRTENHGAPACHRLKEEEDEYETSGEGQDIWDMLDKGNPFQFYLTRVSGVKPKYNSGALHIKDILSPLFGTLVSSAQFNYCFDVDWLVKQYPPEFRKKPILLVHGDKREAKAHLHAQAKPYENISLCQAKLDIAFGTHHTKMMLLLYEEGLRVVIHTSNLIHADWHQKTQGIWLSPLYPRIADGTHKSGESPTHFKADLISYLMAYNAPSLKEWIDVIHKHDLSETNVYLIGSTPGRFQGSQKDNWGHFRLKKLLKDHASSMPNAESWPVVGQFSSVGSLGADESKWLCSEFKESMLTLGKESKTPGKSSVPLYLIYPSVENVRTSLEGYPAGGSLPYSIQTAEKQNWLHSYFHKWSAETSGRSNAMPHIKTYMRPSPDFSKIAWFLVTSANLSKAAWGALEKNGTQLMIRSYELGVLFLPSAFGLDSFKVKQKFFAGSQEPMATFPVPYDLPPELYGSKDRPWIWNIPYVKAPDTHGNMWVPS
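Signal: AlphaScreen proximity between streptavidin donor and anti-FITC acceptor beads on intact substrate. Reaction: Tdp1 1 nM, substrate 15 nM final, 5 min RT after 15 min compound preincubation.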
IL-1B inflam inh – inflammasome signaling inhibition, IL-1 beta readout | activity change, % at 57.5 µM | hit rate 4.7% among 360,000 | THP-1 LPS/ATP IL-1B secretion, AlphaLISA, 16 h; stronger effect = lower value; in the data active = activity change below about -50%; inconclusive = mostly about -30% to -49%; also: % is scaled to controls: 0 for no effect and ±100 for the full control effect
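Secreted IL-1B measured by AlphaLISA bead assay after 16 h compound exposure of THP-1 cells; compounds (final up to 57.5 uM) added 1 h before LPS (250 ng/mL) and ATP (1.25 mM) stimulation; lower signal means less secretion.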
TGFb inhibitor – blocks TGF-b signaling. AID 588855. Potency, µM (top dose mostly 46.1 µM), for the others: at the highest dose activity, negative = inhibition, most hits filed as inhibitors. hit rate 1.2% among 410,000. HepG2 CAGA-GFP TGF-b/SMAD3 reporter, GFP fluorescence, 18 h; TGF-beta stimulated, 500 pg/mL final; also: potency is read from the fitted curve at half-maximal effect; % is scaled to controls: 0 for no effect and ±100 for the full control effect; nearly all actives have a fitted effect of over 65% in size
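GFP signal (ex488/em500-530) from TGF-beta-stimulated HEPG2 CAGA-GFP cells, 500 pg/mL final, 18 h at 37 degrees C in DMEM plus 1% FBS, normalized to unstimulated and DMSO-stimulated controls.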
HepG2 viability – counter-screen for TGF-b inhibitors: cytotoxicity in HepG2 cells. HepG2 CAGA-GFP viability, ATP luminescence, 18 h. Potency, µM (series often up to 46.1 µM), for inactives: top-dose activity change, negative = cytotoxicity, hits mostly cytotoxic. hit rate 0.76% among 410,000; also: potency is read from the fitted curve at half-maximal effect
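CellTiter-Glo luminescence gave cytotoxicity after 18 hours at 37 degrees C. The cells were HepG2 CAGA-GFP in 1% FBS DMEM, stimulated with 500 pg/mL TGF-beta after compound addition. %Activity was normalised to no-cell wells (complete cell-killing) and DMSO (no toxicity), and curves were fitted and classified.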
DT40 TDP1 no CPT – qHTS for Inhibitors of human tyrosyl-DNA phosphodiesterase 1 (TDP1): qHTS in cells in absence of CPT. DT40 Tdp1-/- hTDP1 cells, no CPT, ATP luminescence, 48 h. Potency, µM (doses to about 46.2 µM), inactives show at the highest dose activity change, negative = growth inhibition, actives largely listed as inhibitors. hit rate 15% among 420,000; also: potency is read from the fitted curve at half-maximal effect; % is scaled to controls: 0 for no effect and ±100 for the full control effect; nearly all actives have a fitted effect of over 55% in size
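Growth of hTDP1-complemented DT40 Tdp1-knockout cells is measured by ATP luminescence after at least 48 hr compound exposure at 37 °C, with DMSO substituting for the 20 nM CPT used in the parallel screen.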
DT40 TDP1 CPT – DT40-hTDP1 cell growth loss with CPT | AID 686979 | chicken DT40 Tdp1-/-;hTDP1 cells + 20 nM CPT, ATP luminescence, 48 h | Potency, µM (titrated, usually from 46.2 µM), without a hit: top-dose activity change, negative = growth inhibition, hits mostly inhibitors | hit rate 12% among 420,000; also: potency is read from the fitted curve at half-maximal effect; % is scaled to controls: 0 for no effect and ±100 for the full control effect; nearly all actives have a fitted effect of over 55% in size
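Cell growth measured by CellTiter-Glo luminescence after a minimum 48 h, 37 C compound exposure with 20 nM CPT in Tdp1-knockout DT40 cells stably expressing hTDP1, seeded 400/well; qHTS titration format.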
Numbers without * were called inactive; ? = inconclusive; . = no result shown. Unless noted, calls follow the shape of the dose curve; as a rule, active = well fitted curve in the direction sought with a large enough effect; inconclusive = small, poorly fitted or top-dose-only effect, or another doubt; inactive = no such curve, though single readings can be large; an effect the other way counts as inactive or inconclusive.

SMILES | TDP1 block | IL-1B inflam inh | TGFb inhibitor | HepG2 viability | DT40 TDP1 no CPT | DT40 TDP1 CPT
C=CC[C@H](CC(=O)N(CCO)Cc1ccccc1)C(=O)N[C@H](COC(=O)[C@H](CC=C)CC(=O)OC(C)(C)C)Cc1c[nH]c2ccccc12 | 5.0% | -60.5* | ? | 4.3% | ? | ?
Cc1csc(NC(=O)C(C)Oc2ccc(Br)cc2)n1 (stereo not drawn) | . | -13.7 | -24.1% | -30.3% | ? | -19.9%
O=C(Nc1ccc2c(c1)OCO2)Nc1ccc2c(c1)OCO2 | 2.5% | -29.0 | -1.8% | -12.3% | 7.3% | -11.3%
O=C(Cn1cnc2c(nnn2-c2ccccc2)c1=O)NCC1CCCO1 (stereo not drawn) | 2.1% | 2.0 | -6.2% | -4.3% | 10.6% | 2.6%
COc1cc(-c2n[nH]c(=S)n2-c2ccc(C)cc2)cc(OC)c1OC | 5.6% | -18.0 | -3.4% | -10.1% | -16.5% | 16.4µM*
O=C1C(=O)N(CCO)C(c2ccc(Br)cc2)/C1=C(\O)c1ccccc1 (stereo not drawn) | 3.2% | -8.9 | -4.3% | 11.5% | 0.6% | -29.7%
Cc1occc1C(=O)N1CCN(c2ccc(Cl)c(Cl)c2)CC1 | 2.6% | -22.5 | ? | -31.3% | 16.4µM* | ?
Cc1cc(C)n(-c2nc(NC(C)C)nc(NC(C)C)n2)n1 | 3.4% | -5.0 | ? | 0.1% | 1.46µM* | 1.03µM*
O=[N+]([O-])c1cccc(S(=O)(=O)c2cccc([N+](=O)[O-])c2)c1 | 5.1% | 45.0 | -1.4% | 9.2% | 3.6% | 6.4%
CCc1ccc(NC(=O)C2CCN(c3cc(C)nc4c(-c5ccc(Cl)cc5)c(C)nn34)CC2)cc1 | -3.5% | . | -4.4% | 10.3% | -7.7% | -18.4%
O=C(Nc1nnc2n1CCS2)c1cc(C(F)(F)F)cc(C(F)(F)F)c1 | 6.6% | . | 0.5% | -28.1% | 4.61µM* | 5.8µM*
Cc1cccc(CN2CCN(CC(=O)NCCCN3CCCC3=O)C2=O)c1 | 5.4% | 6.1 | 2.8% | -15.1% | 5.9% | 4.2%
CCOC(=O)C1=C(COC(=O)/C=C/c2cc(Br)ccc2F)NC(=O)NC1C (stereo not drawn) | . | 9.8 | 0.6% | -14.0% | -13.9% | -2.7%
COc1ccc(S(=O)(=O)NC(=O)C2(C)CCN2C(=O)C2(c3ccccc3)CC2)cc1 (stereo not drawn) | . | 30.3 | -20.3% | -7.7% | -3.0% | 7.9%
CCOC(=O)C1CCN(C(=O)COC(=O)CSc2ccccc2C)CC1 | -0.1% | 23.9 | -5.7% | 6.7% | 1.0% | 7.5%
CC(=O)Oc1ccc(N2C(=O)C3C4C=CC(CO)(O4)C3C2=O)cc1 (stereo not drawn) | 7.0% | -4.5 | 8.1% | 16.5% | 4.61µM* | 2.59µM*
COc1ccccc1NC(=O)c1c(C)cc(C)nc1SCC(=O)Nc1cccc(C)c1 | 1.6% | . | 10µM* | -21.2% | ? | ?
COc1ccc(C(c2nnnn2Cc2ccccc2)N2CCN(C(=O)c3ccco3)CC2)cc1 (stereo not drawn) | 3.9% | -8.3 | 19.7% | -7.0% | ? | -20.7%
O=C(/C=C/c1ccccc1)NCCc1c[nH]c2ccccc12 | . | 46.6 | 1.0% | 12.8% | -1.7% | -4.3%
O=[N+]([O-])c1ccc2c(c1)[nH]c(=S)n2-c1ccccc1 | 4.9% | 11.1 | 0.4% | 1.0% | -14.2% | -28.5%
Cc1cccc(C(=O)Nc2cc3c(cc2C)n(C)c(=O)n3C)c1 | 6.2% | . | 31.9% | -3.8% | -5.4% | -0.6%
CCCCn1c(-c2ccccc2)cnc1SCC(=O)NCCc1ccc(OC)c(OC)c1 | 0.0% | -76.6* | ? | -5.9% | 25.9µM* | 23.1µM*
COc1ccc(C(C)(C)C)cc1NC(=O)c1[nH]c(C)c(C(C)=O)c1C | 8.5% | -2.4 | 1.6% | -26.3% | 16.4µM* | -1.5%
COCCNC(=O)c1cc(-c2ccccc2C)nn1CC1CC(c2cccnc2)=NO1 (stereo not drawn) | -2.3% | -2.2 | 2.3% | -7.3% | -9.2% | ?
Cc1cc(-c2ccc(N3CCOCC3)cc2)nc2ccccc12 | -2.7% | -13.2 | 5.5% | -12.6% | 23.1µM* | 20.6µM*
SMILES | TDP1 block | IL-1B inflam inh | TGFb inhibitor | HepG2 viability | DT40 TDP1 no CPT | DT40 TDP1 CPT
CCCN1CCN(CCNC(=O)Nc2ccc(OC)c(OC)c2)CC1 | 7.0% | . | -10.0% | -1.3% | 1.3% | ?
O=C(NCCCc1ccccc1)c1cccc([N+](=O)[O-])c1 | -2.6% | -2.6 | -10.4% | -15.6% | -26.0% | -25.1%
Nc1ccc(S(=O)(=O)c2cc(O)c3ccccc3c2O)cc1 | . | -111.5* | -43.2% | -13.4% | 2.31µM* | 1.46µM*
CN(C)CCNC(=O)c1csc(Nc2cccc3ccccc23)n1 | . | -60.7* | -23.9% | -22.6% | ? | -50.4%
NC(=O)CC(NC(=O)c1cccc(Br)c1)c1ccc(N2CCN(c3ccccn3)CC2)c([N+](=O)[O-])c1 (stereo not drawn) | . | 11.6 | -21.0% | -11.4% | 13µM* | 14.6µM*
CCOc1ccccc1N(CC)C(=O)c1nn(C)c2c1CSc1ccccc1-2 | 1.3% | 0.0 | -14.8% | -73.0% | ? | 25.9µM*
O=C(CNC(=O)c1ccc(Cl)cc1Cl)OCCCn1c(=O)[nH]c2ccccc21 | 6.2% | -5.9 | -17.3% | -16.0% | -14.1% | -10.1%
O=C(NNc1ccccc1Br)C(O)(c1cccc(C(F)(F)F)c1)c1cccc(C(F)(F)F)c1 | 5.1% | -59.2* | 7.94µM* | -103.2% | 14.6µM* | 29.1µM*
S=C(NCCC1=CCCCC1)Nc1ccc(Cl)cc1 | 5.4% | 10.6 | -5.6% | -23.7% | 20.6µM* | 23.1µM*
COc1ccc(CCNC(=O)CCCn2c(=O)c3cccn3c3ccccc32)cc1OC | 5.2% | . | -4.4% | -7.0% | 13µM* | 16.4µM*
Cc1cc(C)nc(NC(=S)Nc2ccc(Br)cc2Cl)c1 | 5.3% | 0.0 | -3.6% | 0.6% | 6.51µM* | 6.51µM*
CCOc1ccccc1N(CC(=O)Nc1ccc(OC)cc1OC)S(=O)(=O)c1ccccc1 | . | 0.0 | -13.9% | -19.4% | 25.9µM* | ?
c1ccc(Cn2c(CNc3nc4ccccc4n3CCN3CCCCC3)nc3ccccc32)cc1 | 7.7% | -50.5* | ? | -24.8% | ? | ?
COc1ccc(C)cc1NC(=O)Nc1nnc(N2CCCCC2)s1 | 0.0% | . | 18.5% | -26.9% | ? | ?
Nc1[nH]c2cc([N+](=O)[O-])ccc2c1-c1ccccn1 | 7.2% | -11.3 | -0.9% | -36.7% | ? | 14.6µM*
COC(=O)c1ccc(COc2ccc3c(c2)CCC3)o1 | -1.4% | -14.1 | -2.8% | -5.3% | -15.7% | 14.7%
